# From PubChem BioAssay (NCATS)
# Records with an inconclusive call do not appear. Entries that show only a call come without a potency. A number with no mark means an inactive call. Calls of active or inactive are those of the source. The call rests on the fitted dose curve.
# Columns and labels:
# [1] = Primary qHTS for inhibitors of SARS-S pseudo-typed particle cell entry (AID 1479145); further: nearly all actives have a fitted effect of over 45% in size; on activity change, negative = inhibition: series mostly up to about 57 µM
# [2] = Primary qHTS for Huh7 cytotoxicity: counterscreen for inhibitors of MERS-S pseudotyped particle cell entry (AID 1479147)
# [3] = Primary qHTS for inhibitors of MERS-S pseudo-typed particle cell entry (AID 1479149); further: nearly all actives have a fitted effect of over 60% in size; further: potency means the concentration at half of the fitted maximal effect; on activity change, negative = inhibition: series mostly up to about 57 µM
# [4] = Primary qHTS for Vero E6 cytotoxicity: counterscreen for inhibitors of SARS-S pseudo-typed particle cell entry (AID 1479150)
smiles,measurement,setting,value
C[C@](N)(Cc1ccc(O)cc1)C(=O)O,"activity change, negative = inhibition",[1],-0.396% [at 5.34 µM]
same,outcome,[2],inactive [at 5.34 µM]
same,outcome,[3],inactive [at 5.34 µM]
same,"activity change, negative = cytotoxicity",[4],-24.5% [at 5.34 µM]
COc1ccc(C2CNC(=O)C2)cc1OC1CCCC1 (centres undefined),Potency,[1],inactive
same,Potency,[2],inactive
same,Potency,[3],inactive
same,Potency,[4],inactive
CC(C)(CO)[C@@H](O)C(=O)NCCCO,Potency,[1],inactive
same,Potency,[2],inactive
same,Potency,[3],inactive
same,Potency,[4],inactive
OCCOCCN1CCN(C2=Nc3ccccc3Sc3ccccc32)CC1,Potency,[1],inactive
same,Potency,[2],inactive
same,Potency,[3],inactive
same,Potency,[4],inactive
S=c1nc[nH]c2nc[nH]c12,Potency,[1],inactive
same,Potency,[2],inactive
same,Potency,[3],inactive
same,Potency,[4],inactive
Nc1ccc(C(=O)O)cc1,Potency,[1],inactive
same,Potency,[2],inactive
same,Potency,[3],inactive
same,Potency,[4],inactive
CCN1CCC[C@H]1CNC(=O)c1cc(S(N)(=O)=O)ccc1OC,Potency,[1],inactive
same,Potency,[2],inactive
same,Potency,[3],inactive
same,Potency,[4],inactive
Cc1ccsc1/C=C/C1=NCCCN1C,Potency,[1],inactive
same,Potency,[2],inactive
same,Potency,[3],inactive
same,Potency,[4],inactive
O=C(O)CCCCC(=O)O,Potency,[1],inactive
same,Potency,[2],inactive
same,Potency,[3],inactive
same,Potency,[4],inactive
CCOC(=O)NNc1ccc(N(CC)CC(C)O)nn1 (centres undefined),Potency,[1],inactive
same,Potency,[2],inactive
same,Potency,[3],inactive
same,Potency,[4],inactive
CNNCc1ccc(C(=O)NC(C)C)cc1,Potency,[1],inactive
same,Potency,[2],inactive
same,Potency,[3],inactive
same,Potency,[4],inactive
CC(C)(Oc1ccc(C2CC2(Cl)Cl)cc1)C(=O)O (centres undefined),Potency,[1],inactive
same,Potency,[2],inactive
same,Potency,[3],inactive
same,Potency,[4],inactive
COc1cc(/C=C/C(=O)O[C@H]2CC[C@]34C[C@]35CC[C@]3(C)[C@@H]([C@H](C)CCC=C(C)C)CC[C@@]3(C)[C@@H]5CC[C@H]4C2(C)C)ccc1O,Potency,[1],inactive
same,Potency,[2],inactive
same,Potency,[3],inactive
same,Potency,[4],inactive
CC(=O)CC(c1ccc([N+](=O)[O-])cc1)c1c(O)c2ccccc2oc1=O (centres undefined),Potency,[1],inactive
same,Potency,[2],inactive
same,Potency,[3],inactive
same,Potency,[4],inactive
C=CC(N)CCC(=O)O (centres undefined),Potency,[1],inactive
same,Potency,[2],inactive
same,Potency,[3],inactive
same,Potency,[4],inactive
CCCCCCCCCCCCSCCOCCO,Potency,[1],inactive
same,Potency,[2],inactive
same,Potency,[3],inactive
same,Potency,[4],inactive
C[N+](C)(CCOc1ccccc1)Cc1cccs1,Potency,[1],inactive
same,Potency,[2],inactive
same,Potency,[3],inactive
same,Potency,[4],inactive
CCCCCCCCCCCCCCCCO,Potency,[1],inactive
same,Potency,[2],inactive
same,Potency,[3],inactive
same,Potency,[4],inactive
CC[N+](CC)(CCNC(=O)C(=O)NCC[N+](CC)(CC)Cc1ccccc1Cl)Cc1ccccc1Cl,Potency,[1],inactive
same,Potency,[2],inactive
same,Potency,[3],inactive
same,Potency,[4],inactive
COc1cc(C(=O)NC2CCCNC2)cc(OC)c1OC (centres undefined),Potency,[1],inactive
same,Potency,[2],inactive
same,Potency,[3],inactive
same,Potency,[4],inactive
CCCCCCOc1ccccc1C(N)=O,Potency,[1],inactive
same,Potency,[2],inactive
same,Potency,[3],20 µM (active)
same,Potency,[4],inactive
CC(C)(C)NC[C@H](O)COc1nsnc1N1CCOCC1,Potency,[1],inactive
same,Potency,[2],inactive
same,Potency,[3],inactive
same,Potency,[4],inactive
OC[C@H]1O[C@@H](Oc2ccc(O)cc2)[C@H](O)[C@@H](O)[C@@H]1O,Potency,[1],inactive
same,Potency,[2],inactive
same,Potency,[3],inactive
same,Potency,[4],inactive
CCCCCCCCCCCCCCCCCCO,Potency,[1],inactive
same,Potency,[2],inactive
same,Potency,[3],inactive
same,Potency,[4],inactive
CC1CCc2c(N3CCC(O)CC3)c(F)cc3c(=O)c(C(=O)O)cn1c23 (centres undefined),Potency,[1],inactive
same,Potency,[2],inactive
same,Potency,[3],inactive
same,Potency,[4],inactive
NS(=O)(=O)c1cc(C(=O)NN2C[C@H]3[C@H]4CCC(C4)[C@H]3C2)ccc1Cl,Potency,[1],inactive
same,Potency,[2],inactive
same,Potency,[3],inactive
same,Potency,[4],inactive
CC(=O)Oc1cccc(O)c1,Potency,[1],inactive
same,Potency,[2],inactive
same,Potency,[3],inactive
same,Potency,[4],inactive
CCN1CCN(C(=O)N[C@@H](C(=O)N[C@@H]2C(=O)N3[C@@H]2SC(C)(C)[C@H]3C(=O)O)c2ccccc2)C(=O)C1=O,Potency,[1],inactive
same,Potency,[2],inactive
same,Potency,[3],inactive
same,Potency,[4],inactive
Cc1cc(NS(=O)(=O)c2ccc(N)cc2)no1,Potency,[1],inactive
same,Potency,[2],inactive
same,Potency,[3],inactive
same,Potency,[4],inactive
O=C(Cn1ccnc1[N+](=O)[O-])NCc1ccccc1,Potency,[1],inactive
same,Potency,[2],inactive
same,Potency,[3],inactive
same,Potency,[4],inactive
CC(=O)NCc1c(I)c(NC(C)=O)c(I)c(C(=O)O)c1I,Potency,[1],inactive
same,Potency,[2],inactive
same,Potency,[3],inactive
same,Potency,[4],inactive
CN/C(=C\[N+](=O)[O-])NCCSCc1csc(CN(C)C)n1,Potency,[1],inactive
same,Potency,[2],inactive
same,Potency,[3],inactive
same,Potency,[4],inactive
CN(C)C(=O)COC(=O)Cc1ccc(OC(=O)c2ccc(N=C(N)N)cc2)cc1,Potency,[1],inactive
same,Potency,[2],inactive
same,Potency,[3],inactive
same,Potency,[4],inactive
O=C1[C@@H]2[C@H]3CC[C@H](C3)[C@@H]2C(=O)N1CCCCN1CCN(c2ncccn2)CC1,Potency,[1],inactive
same,Potency,[2],inactive
same,Potency,[3],inactive
same,Potency,[4],inactive
NC(=O)N1c2ccccc2C=Cc2ccccc21,Potency,[1],inactive
same,Potency,[2],inactive
same,Potency,[3],inactive
same,Potency,[4],inactive
CCn1cc(C(=O)O)c(=O)c2cnc(N3CCCC3)nc21,"activity change, negative = inhibition",[1],-4.52% [at 11.4 µM]
same,outcome,[2],inactive [at 11.4 µM]
same,outcome,[3],inactive [at 11.4 µM]
same,outcome,[4],inactive [at 11.4 µM]
